Source: the OligoGym collection

How the values were obtained:
Assay in all cases: pooled miR-30 sensor sort-seq; sequence = guide strand
Settings in all cases: shRNA
PARP11 = molecular target: PARP11
PCDH11X = molecular target: PCDH11X
PATL1 = molecular target: PATL1
PCDHA4 = molecular target: PCDHA4
PCSK5 = molecular target: PCSK5
PGLYRP2 = molecular target: PGLYRP2
PION = molecular target: PION
PKIG = molecular target: PKIG
PITPNM3 = molecular target: PITPNM3
PKIA = molecular target: PKIA
PKD2L1 = molecular target: PKD2L1
PKLR = molecular target: PKLR
Note: reference of the scale not given here.

TTAATCTGAGGCACACCTCTTT was tested, and the sensor-assay potency score (higher = more potent) (PARP11) was 0.16.

With TTGATCTTAGCATTAGGCCCAC the sensor-assay potency score (higher = more potent) (PCDH11X) was -0.682.

TTTACTTTCATCACGTAGGTAT showed a sensor-assay potency score (higher = more potent) (PCDH11X) of 0.803.

Sequence TATTCTGTTGCTGTCTCTGATG has a sensor-assay potency score (higher = more potent) (PATL1) of -1.31.

Sequence TTTTCTGGCATTTCTTCTCGGA has a sensor-assay potency score (higher = more potent) (PCDH11X) of -0.435.

In the case of TTTTCGGATACACATGATCTGT, the sensor-assay potency score (higher = more potent) (PATL1) is reported as -1.26.

For TTGAGTATTCACATTCTCCCAG, the sensor-assay potency score (higher = more potent) (PARP11) was -0.0297.

Work on TTTGTGCTTTCTGTCATCCATT yielded a sensor-assay potency score (higher = more potent) (PATL1) of -0.905.

AATAGTGACAAAATTAAGCAGC was tested, and the sensor-assay potency score (higher = more potent) (PCDH11X) was -0.804.

In the case of TACTTGAGTATTCACATTCTCC, the sensor-assay potency score (higher = more potent) (PARP11) is reported as -0.755.

In the case of TTGGATTTCACATTTGGCGAAA, the sensor-assay potency score (higher = more potent) (PCDHA4) is reported as -0.705.

TCTCTGTCTAAAGATTTCCGTA showed a sensor-assay potency score (higher = more potent) (PCDHA4) of -0.816.

TAACTACTTTGATTGAACGTAT was tested, and the sensor-assay potency score (higher = more potent) (PCDH11X) was -0.315.

TTTTTTTCTTGAGCTGAGCCTT showed a sensor-assay potency score (higher = more potent) (PARP11) of -0.839.

Work on TTTGTGTTGATTCTGTAGCAGG yielded a sensor-assay potency score (higher = more potent) (PATL1) of -0.627.

Sequence TTGAGGTAGGTTCATTAGCTGT has a sensor-assay potency score (higher = more potent) (PATL1) of -1.61.

Work on TTCTACTTCCACAATAACTCTA yielded a sensor-assay potency score (higher = more potent) (PCDHA4) of 0.0225.

With TTCCTCAGTTGTCTGCAGCTGA the sensor-assay potency score (higher = more potent) (PCDHA4) was 0.537.

In the case of TTTTTCTCCTCTTGTCTCGAAC, the sensor-assay potency score (higher = more potent) (PATL1) is reported as -1.11.

Sequence ATCAGTAACACTCACTTGCAAA has a sensor-assay potency score (higher = more potent) (PCDH11X) of -1.63.

With TAAGCTGATATGGTACTTGAGT the sensor-assay potency score (higher = more potent) (PARP11) was -0.461.

In the case of TGATCTTGATGACTGCTCCGGT, the sensor-assay potency score (higher = more potent) (PATL1) is reported as 0.466.

Sequence TTAAGCAGCAAGTTCTTAGGGG has a sensor-assay potency score (higher = more potent) (PCDH11X) of 0.683.

For TTTAATTCGGTTGCGATCCATC, the sensor-assay potency score (higher = more potent) (PARP11) was -0.893.

With TTCAGTGCTTTTGCGCACCAGT the sensor-assay potency score (higher = more potent) (PCDH11X) was -0.711.

For ATGTCTTTGTCGGACACGCTGA, the sensor-assay potency score (higher = more potent) (PCDHA4) was -1.17.

Sequence TTGTAGGACTACATACATCATA has a sensor-assay potency score (higher = more potent) (PCDH11X) of -0.797.

Sequence TTTTCTAGTAATCTCACCTTAT has a sensor-assay potency score (higher = more potent) (PCDHA4) of -0.448.

With TTTCGGATACACATGATCTGTA the sensor-assay potency score (higher = more potent) (PATL1) was -0.0955.

TATCGTTGTTGTCTTCTACTTC showed a sensor-assay potency score (higher = more potent) (PCDHA4) of 0.366.

Work on TGTCACAACAGCATCAATCATT yielded a sensor-assay potency score (higher = more potent) (PATL1) of -0.773.

TTCAAAGTCAATATATCCCTTT gave a sensor-assay potency score (higher = more potent) (PCDHA4) of 0.476.

Sequence TTTTTTCTTGAGCTGAGCCTTT has a sensor-assay potency score (higher = more potent) (PARP11) of -0.428.

With TTGAACTGCATAGCAGTTGTCA the sensor-assay potency score (higher = more potent) (PCDH11X) was -0.535.

In the case of TTATTCACACTAGAAACGGTAA, the sensor-assay potency score (higher = more potent) (PATL1) is reported as -0.529.

Work on TTTTGCAGGATTTGTATCCATT yielded a sensor-assay potency score (higher = more potent) (PCSK5) of -1.05.

In the case of TCTGGGTCTGGGAACCTCGGAG, the sensor-assay potency score (higher = more potent) (PGLYRP2) is reported as -0.74.

TTCTGCCGTCGGAAGTTGCTGC was tested, and the sensor-assay potency score (higher = more potent) (PGLYRP2) was -0.417.

TAGTAGACTGAACTAAACTTGC showed a sensor-assay potency score (higher = more potent) (PION) of -0.883.

For TTAGTAGACTGAACTAAACTTG, the sensor-assay potency score (higher = more potent) (PION) was -0.14.

TTGATTGTCAGCTCTCTCCATA gave a sensor-assay potency score (higher = more potent) (PKIG) of -0.293.

Sequence TTCTCCTTGATGCTCGTCCAGT has a sensor-assay potency score (higher = more potent) (PITPNM3) of -0.95.

TAACATCTTGTGGTTACAGTGT gave a sensor-assay potency score (higher = more potent) (PKIG) of -0.118.

Work on TACAGGAAGAATCATCATCTAG yielded a sensor-assay potency score (higher = more potent) (PKIA) of -0.916.

TTTACTGGGTGAACACTTGAGC was tested, and the sensor-assay potency score (higher = more potent) (PKIA) was -0.0975.

Work on TTGACTGTGCGGATTTGCCAGG yielded a sensor-assay potency score (higher = more potent) (PKD2L1) of -0.754.

TCATCATCTAGGTCGGAGCTAC showed a sensor-assay potency score (higher = more potent) (PKIA) of -0.746.

Sequence TTGCCAGCTTCCTTGTCTGGGG has a sensor-assay potency score (higher = more potent) (PKIG) of -0.658.

Work on AATCATCATCTTCTGAGCCAGG yielded a sensor-assay potency score (higher = more potent) (PKLR) of -0.988.

Sequence TTGTTCTGTAGAACTTCGTTGT has a sensor-assay potency score (higher = more potent) (PKIA) of 0.279.

Work on ATGTCAGGGACCGCATTCCGAC yielded a sensor-assay potency score (higher = more potent) (PKIG) of -1.85.

With TCACAGCCTCTGAGTCTCCCTG the sensor-assay potency score (higher = more potent) (PKIG) was -1.09.

Work on TTGTTGTACTGTGTCTGCCAGA yielded a sensor-assay potency score (higher = more potent) (PKD2L1) of -0.963.

ATCTTCTTCACCTTCTGTCTTG was tested, and the sensor-assay potency score (higher = more potent) (PKIA) was -0.736.

TATTGCATTTCTTCTACCTGTT gave a sensor-assay potency score (higher = more potent) (PKIA) of 0.0658.

TGTCCGGTCACAGGAGATGAAG gave a sensor-assay potency score (higher = more potent) (PKIG) of -2.03.

Work on TCGAGTGCCAGCTCGCCCATGT yielded a sensor-assay potency score (higher = more potent) (PKIG) of -1.07.

TTCCTCACGCTCACAGCCTCTG was tested, and the sensor-assay potency score (higher = more potent) (PKIG) was -0.203.

In the case of TTCAGGTGAGAGACAAGCGAGA, the sensor-assay potency score (higher = more potent) (PITPNM3) is reported as -0.748.

Sequence TAGAACTTCGTTGTGCATCTTC has a sensor-assay potency score (higher = more potent) (PKIA) of 0.489.
